We go through 24 compounds from PubChem BioAssay.

Experiment [1] can be described thus: phospholipid biosynthesis inhibitors in animal cells, primary screen, cell-based, LOPAC library, screen 4 (AID 1347384; call rule not given here). The note with it: phospholipid biosynthesis inhibition screen, at 10 µM.
The nature of experiment [2]: survival rescue of mitochondrial mutant cells in low glucose, primary screen, MELAS cybrids, Rieske KO mouse fibroblasts, CellTiter-Glo (AID 1508586).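 Also: z relative to plate mean and SD of compound and empty wells.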
For experiment [3], the target named is NAD(+) hydrolase SARM1 (Homo sapiens) (UniProt Q6SZW1). Kind of experiment: SARM1 TIR NADase inhibitors, cell lysate, NAD-Glo luminescence (AID 1508614;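 active = compound whose remaining NAD level is above about 45 nM, limit read from the data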;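 also: higher remaining NAD means stronger inhibition of SARM1 NADase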). The conditions noted are these: SAM-TIR HEK293T lysate NADase, at 1 µM, stronger effect = higher value.
Experiment [4] deals with Mitogen-activated protein kinase 7 (Homo sapiens) (UniProt Q13164). Kind of experiment: ERK5 transactivation activators in reporter cells, primary screen, cell-based, HTS (AID 1508626;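 active = luciferase signal above three times the same-plate solvent-only control wells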;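 also: luciferase driven by Gal4-ERK5 fusion binding five Gal4 sites before minimal TATA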). The note with it: HeLa Gal4-ERK5 transactivation, 18 h, at 5 µM, stronger effect = higher value.
Experiment [5] can be described thus: viability rescue of complex I mutant cybrids, primary screen, cell-based, galactose medium, ATP luminescence (AID 1645843;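 active = z-score of at least 1.8 in each of two replicates, scored against plate mean and spread of sample wells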;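 also: positive z means more ATP and so rescue of galactose-driven cybrid death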). The note with it: complex I mutant cybrid cells, 72 h, stronger effect = higher value.
[6] abbreviates: MELAS cybrid survival, CellTiter-Glo 48 h, stronger effect = higher value.
Setting [7] is: Rieske KO mouse fibroblast survival, CellTiter-Glo 72 h.

Several values for one entry are separate records, joined by “and”; a condition that tells them apart may be missing. Identical values can stand only once. Activity calls are given as the source filed them.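 The calls were made as follows, unless noted: active = mean z-score across replicates of 1.96 or higher in either the MELAS or the Rieske mutant cell line; inactive = the rest.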

Sequence of NAD(+) hydrolase SARM1 (Homo sapiens) (Q6SZW1 whole entry, looked up, the tested form may be a part): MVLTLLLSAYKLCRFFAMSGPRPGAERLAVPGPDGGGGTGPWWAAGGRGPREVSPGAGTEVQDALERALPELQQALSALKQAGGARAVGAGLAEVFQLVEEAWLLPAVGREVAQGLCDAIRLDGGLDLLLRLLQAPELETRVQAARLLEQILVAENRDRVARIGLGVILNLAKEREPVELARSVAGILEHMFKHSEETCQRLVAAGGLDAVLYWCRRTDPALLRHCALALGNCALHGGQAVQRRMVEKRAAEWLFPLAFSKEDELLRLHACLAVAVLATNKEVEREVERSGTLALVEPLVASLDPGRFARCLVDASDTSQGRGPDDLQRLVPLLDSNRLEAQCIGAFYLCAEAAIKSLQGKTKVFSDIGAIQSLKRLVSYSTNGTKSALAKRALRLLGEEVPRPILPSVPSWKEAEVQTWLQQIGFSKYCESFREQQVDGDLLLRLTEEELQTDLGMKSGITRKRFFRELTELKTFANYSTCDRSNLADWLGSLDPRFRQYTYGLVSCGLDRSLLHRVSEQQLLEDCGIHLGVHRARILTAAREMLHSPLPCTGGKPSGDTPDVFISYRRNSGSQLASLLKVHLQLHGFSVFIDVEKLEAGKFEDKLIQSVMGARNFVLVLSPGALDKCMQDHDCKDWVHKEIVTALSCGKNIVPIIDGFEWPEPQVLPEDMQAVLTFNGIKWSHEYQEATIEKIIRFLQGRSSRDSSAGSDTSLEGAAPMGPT
Sequence of Mitogen-activated protein kinase 7 (Homo sapiens) (Q13164 whole entry, looked up, the tested form may be a part): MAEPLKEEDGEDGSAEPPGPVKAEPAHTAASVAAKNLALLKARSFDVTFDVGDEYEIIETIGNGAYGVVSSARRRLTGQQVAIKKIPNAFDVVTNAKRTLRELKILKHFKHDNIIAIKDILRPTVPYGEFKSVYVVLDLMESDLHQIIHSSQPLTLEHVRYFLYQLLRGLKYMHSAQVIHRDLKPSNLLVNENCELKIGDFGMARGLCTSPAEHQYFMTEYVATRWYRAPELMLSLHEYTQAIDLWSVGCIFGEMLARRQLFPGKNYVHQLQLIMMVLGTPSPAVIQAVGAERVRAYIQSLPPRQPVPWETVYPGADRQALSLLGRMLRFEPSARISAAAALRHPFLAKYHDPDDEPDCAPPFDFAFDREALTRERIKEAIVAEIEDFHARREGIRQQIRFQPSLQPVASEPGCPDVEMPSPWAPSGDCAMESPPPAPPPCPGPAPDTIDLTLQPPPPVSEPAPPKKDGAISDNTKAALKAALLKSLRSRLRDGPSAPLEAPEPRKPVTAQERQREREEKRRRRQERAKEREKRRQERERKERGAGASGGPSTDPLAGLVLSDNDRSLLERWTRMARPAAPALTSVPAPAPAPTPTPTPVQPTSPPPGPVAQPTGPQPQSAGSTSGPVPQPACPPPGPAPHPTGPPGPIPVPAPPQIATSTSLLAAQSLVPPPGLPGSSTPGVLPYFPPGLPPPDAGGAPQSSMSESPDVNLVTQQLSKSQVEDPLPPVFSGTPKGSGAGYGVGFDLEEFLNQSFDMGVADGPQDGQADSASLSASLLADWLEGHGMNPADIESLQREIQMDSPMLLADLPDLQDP

As to `CN1CCN(CC(=O)N2c3ccccc3C(=O)Nc3cccnc32)CC1`, the compound was called inactive in experiment [1]. The z-score in experiment [2] (setting [6]) was 0.149 (inactive) and -0.644 (inactive); in experiment [2] (setting [7]), -0.103 and -0.194; in experiment [5], 1.01 (inactive) and 0.81 (inactive). The remaining NAD in experiment [3] is 10 nM (inactive). Besides, the luciferase signal in experiment [4] is 188 AU (inactive).

Regarding `CNC1(C)C2CCC(C2)C1(C)C` (centres undefined), in experiment [1], the compound was classed as inactive. The z-score in experiment [2] (setting [6]) is -0.287 (inactive) and -0.243 (inactive); in experiment [2] (setting [7]) it was 0.191 and -0.476; in experiment [5] it was 0.26 (inactive) and 0.15 (inactive). For the same compound, the luciferase signal in experiment [4] was 108 AU (inactive).

As for `NC(N)=N/N=C/c1c(Cl)cccc1Cl`, in experiment [1], the call was inactive. For the same compound, the z-score is -0.136 (inactive) and 1.02 (inactive) in experiment [2] (setting [6]); 0.531 and 1.03 in experiment [2] (setting [7]); -0.795 (inactive) and 0.845 (inactive) and -1.38 (inactive) in experiment [5]. Besides, the remaining NAD in experiment [3] was 10 nM (inactive). Besides, the luciferase signal in experiment [4] is 52 AU (inactive).

On to `C#CCN(C)Cc1ccccc1`, for which the result in experiment [1] was inactive. Besides, the z-score in experiment [2] (setting [6]) was -0.298 (inactive) and 0.205 (inactive); in experiment [2] (setting [7]) it was -0.334 and 0.464; in experiment [5], 0.465 (inactive) and 0.37 (inactive). In experiment [3], the remaining NAD was 10 nM (inactive). Also, the luciferase signal in experiment [4] was 60 AU (inactive).

`O=C1CC2(CCCC2)CC(=O)N1CCCCN1CCN(c2ncccn2)CC1`: in experiment [1], the compound was classed as inactive. Moreover, the z-score in experiment [2] (setting [6]) was 0.0234 (inactive) and -0.506 (inactive) and -2.15 (inactive); in experiment [2] (setting [7]) it was -3.18 and -0.781 and 0.669. The remaining NAD in experiment [3] was 10 nM (inactive). Moreover, in experiment [4], the luciferase signal was 112 AU (inactive).

`c1cnc(N2CCN(Cc3ccc4c(c3)OCO4)CC2)nc1`: the outcome in experiment [1] was inactive. The z-score in experiment [2] (setting [6]) was -0.549 (inactive) and -0.596 (inactive); in experiment [2] (setting [7]) it was -0.536 and 0.482.

`CCCCC1C(=O)N(c2ccccc2)N(c2ccccc2)C1=O`: the compound was called inactive in experiment [1]. Besides, the z-score was 0.0284 (inactive) and -1.01 (inactive) and 0.0538 (inactive) in experiment [2] (setting [6]); 0.0743 and -0.296 and -0.0136 in experiment [2] (setting [7]); 0.865 (inactive) and 0.7 (inactive) in experiment [5]. Moreover, in experiment [3], the remaining NAD is 10 nM (inactive). The luciferase signal in experiment [4] was 156 AU (active).

As to `CSc1ccc2c(c1)C(N1CCN(C)CC1)Cc1ccccc1S2` (centres undefined), the call in experiment [1] was inactive. Besides, the z-score in experiment [2] (setting [6]) is -0.294 (inactive) and -0.887 (inactive); in experiment [2] (setting [7]), 0.279 and -1.2; in experiment [5] it was -1.29 (inactive) and -1.22 (inactive) and -2.1 (inactive). Moreover, in experiment [3], the remaining NAD was 10 nM (inactive).

Consider `CCN(CC)CCOCCOC(=O)C1(c2ccccc2)CCCC1`, for which, in experiment [1], the result was inactive. In addition, the z-score in experiment [2] (setting [6]) was 0.546 (inactive); in experiment [2] (setting [7]) it was 0.186; in experiment [5], -0.64 (inactive) and -0.655 (inactive). Further, the remaining NAD in experiment [3] was 10 nM (inactive). Besides, the luciferase signal in experiment [4] is 36 AU (inactive).

`COC(=O)[C@H]1[C@H]2C[C@@H]3c4[nH]c5cc(OC)ccc5c4CCN3C[C@H]2C[C@@H](OC(=O)c2cc(OC)c(OC)c(OC)c2)[C@@H]1OC`: in experiment [1], the compound was classed as inactive. The z-score in experiment [2] (setting [6]) was 0.355 (inactive); in experiment [2] (setting [7]), 1.28; in experiment [5] it was -0.19 (inactive) and -0.39 (inactive). Moreover, in experiment [3], the remaining NAD is 10 nM (inactive). The luciferase signal in experiment [4] is 64 AU (inactive).

Consider `COCCc1ccc(OCC(O)CNC(C)C)cc1` (centres undefined), for which the outcome in experiment [1] was inactive. Further, the z-score in experiment [2] (setting [6]) is -0.374 (inactive) and 0.559 (inactive) and -0.0156 (inactive); in experiment [2] (setting [7]) it was -0.175 and -0.344 and -0.724; in experiment [5] it was 0.4 (inactive) and 0.695 (inactive). Besides, in experiment [3], the remaining NAD was 10 nM (inactive). Besides, the luciferase signal in experiment [4] is 40 AU (inactive).

Regarding `CN(C)CCC(c1ccccc1)c1ccccn1` (centres undefined), the compound was classed as inactive in experiment [1]. Further, the z-score is 0.589 (inactive) and -0.102 (inactive) and 0.319 (inactive) in experiment [2] (setting [6]); -0.594 and -0.285 and 0.31 in experiment [2] (setting [7]); 0.62 (inactive) and -0.17 (inactive) in experiment [5]. The remaining NAD in experiment [3] was 10 nM (inactive). Moreover, the luciferase signal in experiment [4] was 44 AU (inactive).

On to `O=c1[nH]cnc2nc[nH]c12`, for which the luciferase signal in experiment [4] is 60 AU (inactive).

On to `CN(C)C(=O)Nc1ccc(Cl)c(Cl)c1`, for which the luciferase signal in experiment [4] is 260 AU (active).

As to `C[C@]12CCC(=O)C=C1CC[C@@H]1[C@@H]2[C@@H](O)C[C@@]2(C)[C@H]1CC[C@]2(O)C(=O)COP(=O)(O)O`, the remaining NAD in experiment [3] was 10 nM (inactive). Also, the luciferase signal in experiment [4] is 72 AU (inactive).

`O=C1C(=O)c2ccccc2C(O)=C1C1CCC(c2ccc(Cl)cc2)CC1` (centres undefined): the z-score in experiment [2] (setting [6]) was -0.28 (inactive) and 0.215 (inactive) and 0.186 (inactive); in experiment [2] (setting [7]), -0.105 and 0.155 and 0.7; in experiment [5], -0.055 (inactive). Also, in experiment [3], the remaining NAD was 10 nM (inactive). Further, the luciferase signal in experiment [4] is 56 AU (inactive).

Regarding `Cc1ccc(C(C)C)cc2c(C)ccc1-2`, the luciferase signal in experiment [4] is 128 AU (inactive).

For `C[C@@H]1CC[C@@]2(OC1)O[C@H]1C[C@H]3[C@@H]4CC[C@H]5C[C@@H](O)CC[C@]5(C)[C@H]4CC(=O)[C@]3(C)[C@H]1[C@@H]2C`, the luciferase signal in experiment [4] was 52 AU (inactive).

For `CC(=O)Oc1ccc(C(c2ccc(OC(C)=O)cc2)c2ccccn2)cc1`, the z-score in experiment [2] (setting [6]) is -0.393 (inactive) and -0.251 (inactive) and -0.144 (inactive); in experiment [2] (setting [7]), -0.124 and -0.26 and 0.348; in experiment [5] it was -0.6 (inactive). For the same compound, the remaining NAD in experiment [3] was 10 nM (inactive). Besides, the luciferase signal in experiment [4] is 44 AU (inactive).

Take `CC(=O)NCCCCCC(=O)O`: in experiment [3], the remaining NAD was 10 nM (inactive). Moreover, the luciferase signal in experiment [4] is 76 AU (inactive).

With `Cc1c(C(=O)O)c(O)cc2c1C(=O)c1c(O)c([C@@H]3O[C@H](CO)[C@@H](O)[C@H](O)[C@H]3O)c(O)c(O)c1C2=O`, the luciferase signal in experiment [4] is 52 AU (inactive).

On to `COc1ccc(CN2CCN(C(c3ccc(F)cc3)c3ccc(F)cc3)CC2)c(OC)c1OC`, for which the z-score in experiment [2] (setting [6]) is -0.49 (inactive) and -0.685 and -0.348 (inactive); in experiment [2] (setting [7]) it was -0.282 and 2.06 and 1.06; in experiment [5], -1.88 (inactive) and -2.46 (inactive). Moreover, in experiment [3], the remaining NAD is 10 nM (inactive).

`CCc1oc2ccccc2c1C(=O)c1cc(Br)c(O)c(Br)c1`: the z-score in experiment [2] (setting [6]) was -0.224 (inactive) and 0.135 (inactive); in experiment [2] (setting [7]), -0.158 and -0.137; in experiment [5], -1.42 (inactive). The remaining NAD in experiment [3] is 10 nM (inactive). Further, in experiment [4], the luciferase signal is 52 AU (inactive).

Take `CC(=O)NS(=O)(=O)c1ccc(N)cc1`: the z-score in experiment [2] (setting [6]) is -0.241 (inactive) and 0.341 (inactive); in experiment [2] (setting [7]) it was -0.167 and 0.175; in experiment [5], -0.2 (inactive). In experiment [3], the remaining NAD was 10 nM (inactive). Besides, the luciferase signal in experiment [4] was 64 AU (inactive).
